Results: PubChem BioAssay
The source made the active and inactive calls.

Columns and labels:
[1] = tested on: Plasmodium falciparum Sir2 (PF13_0152, Sir2A); assay: pfSir2 binders on small-molecule microarrays, primary screen, biochemical, small-molecule microarray, 635 nm fluorescence (AID 1098); details: small-molecule microarray binding, fluorescence 635 nm; higher = more signal;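 further: score merges spot fluorescence intensity with its signal-to-noise ratio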
[2] = small-molecule microarray binders of probe aDKK1, primary screen, biochemical, biotinylated probe, 635/667 nm fluorescence (AID 1099); details: higher = more signal;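 further: score merges 667nm spot fluorescence with signal to noise across triplicate slides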
[3] = small-molecule microarray binders of probe aCHRDL2, primary screen, biochemical, biotinylated probe, 635/667 nm fluorescence (AID 1100); details: higher = more signal
[4] = splicing luciferase reporter signal modulators, primary screen, spliceosome inhibition project, cell-based, HEK293, splice +/- reporter (AID 1101); details: luminescence, 24 h, higher = more signal, called active from +8 up or from −8 down;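 further: HEK293 cells carrying a splicing-competent luciferase reporter gene; test concentration not given here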
[5] = biological target: Fibroblast growth factor 10 (Homo sapiens) (UniProt O15520); assay: FGF10 binders on small-molecule microarrays, primary screen, biochemical, small-molecule microarray, 635 nm fluorescence (AID 1102); details: FGF10 binding, fluorescence 635 nm, higher = more signal
[6] = tested on: glycogen synthase kinase-3 (GSK3A per assay name; protocol says GSK3B); assay: GSK3 binders on small-molecule microarrays, primary screen, biochemical, small-molecule microarray, 635 nm fluorescence, GSK3A (AID 1103); details: small-molecule microarray binding, fluorescence 635 nm; higher = more signal; further: the record names both GSK3A and GSK3B
[7] = biological target: Epidermal growth factor receptor (Homo sapiens) (UniProt P00533); assay: EGFR binders on small-molecule microarrays, primary screen, biochemical, small-molecule microarray, 635 nm fluorescence (AID 1104); details: EGFR binding, higher = more signal;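 further: score merges 667 nm emission intensity with spot signal to noise over triplicate slides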
[8] = biological target: Follistatin-related protein 3 (Homo sapiens) (UniProt O95633); assay: FSTL3 binders on small-molecule microarrays, primary screen, biochemical, small-molecule microarray, 635 nm fluorescence (AID 1105); details: FSTL3 binding, higher = more signal;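 further: score merges emission near 667 nm and signal to noise per printed spot across three slides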
[9] = biological target: Dickkopf-related protein 1 (Homo sapiens) (UniProt O94907); assay: DKK1 binders on small-molecule microarrays, primary screen, biochemical, small-molecule microarray, 635 nm fluorescence scan (AID 1106); details: DKK1 binding, higher = more signal;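 further: score merges emission near 667 nm with signal to noise over three replicate slides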
[10] = tested on: Inhibin beta A chain (activin A); assay: INHBA (activin A) binders on microarrays, primary screen, biochemical, small-molecule microarray, 635 nm fluorescence scan (AID 1107); details: small-molecule microarray binding, higher = more signal;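 further: mouse activin A protein probed at 4.33 µg/mL on printed slides; score merges bound-protein fluorescence near 667 nm with spot signal-to-noise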
[11] = tested on: Human papillomavirus type 1a protein E7 (residues 44-93); assay: HPV1a E7 fragment binders on microarrays, primary screen, biochemical, small-molecule microarray, residues 44-93, 635 nm fluorescence (AID 1108); details: small-molecule microarray binding, fluorescence 635 nm; higher = more signal;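 further: E7 fragment applied at 1 µg/mL in TBST for 1 h at 4 C; score combines spot fluorescence with its signal to noise ratio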
[12] = modulators of HCV replicon luciferase signal, primary screen, HCV replication inhibitor project, Huh7 cells, luciferase reporter (AID 1109); details: 48 h, higher = more signal;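 further: huh7 hepatoma cells harbouring a luciferase neomycin HCV replicon reporter; luciferase luminescence as measure of HCV replicon replication; test concentration not given here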
[13] = biological target: Left-right determination factor 2 (Homo sapiens) (UniProt O00292); assay: LEFTY2 binders on small-molecule microarrays, primary screen, biochemical, small-molecule microarray, 635 nm fluorescence scan (AID 1110); details: LEFTY2 binding, higher = more signal
[14] = biological target: Calmodulin-1 (Homo sapiens) (UniProt P0DP23); assay: CALM1 binders on microarrays, EGTA buffer, profiling panel, biochemical, small-molecule microarray, Cy5-labelled CALM1 (AID 1111); details: Cy5-CALM1 binding fluorescence, higher = more signal;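 further: labelled calmodulin applied in Tris saline Tween buffer holding calcium plus EGTA and DTT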
[15] = biological target: Calmodulin-1 (Homo sapiens) (UniProt P0DP23); assay: calcium-bound CALM1 binders on microarrays, profiling panel, artefact control for SMM control-protein annotation, biochemical, small-molecule microarray, Cy5-labelled CALM1, plus calcium (AID 1112); details: Cy5-CALM1 binding fluorescence, higher = more signal;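 further: score merges spot fluorescence with signal to noise from triplicate slides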
[16] = small-molecule microarray binders of probe aWnt5a, primary screen, biochemical, biotinylated probe, 635/667 nm fluorescence (AID 1113); details: higher = more signal;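 further: score merges 667 nm fluorescence intensity with signal-to-noise per printed feature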
[17] = small-molecule microarray binders of probe aShh, primary screen, biochemical, biotinylated probe, 635/667 nm fluorescence (AID 1114); details: higher = more signal;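 further: probe is biotin-labelled aShh protein from a stem cell growth factor screen; measures binding of labelled protein to compounds printed on the slide; score merges feature fluorescence at 667 nm with signal-to-noise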
[18] = small-molecule microarray binders of probe aNog, primary screen, biochemical, biotinylated probe, 635/667 nm fluorescence (AID 1115); details: higher = more signal;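 further: probe is biotinylated aNog protein used at 0.15 µg/mL for 1 h at 4 C; z-score combines 667 nm fluorescence of each spot with its signal to noise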
[19] = biological target: Torsin-1A-interacting protein 1 (Homo sapiens) (UniProt Q5JTV8); assay: LAP1 binders from COS7 cell lysate, primary screen, small-molecule microarray, 635/667 nm fluorescence (AID 1116); details: COS7-hLAP1 lysate binding, 635 nm fluorescence, higher = more signal
[20] = biological target: Alpha-bungarotoxin (Bungarus multicinctus) (UniProt P60615); assay: alpha-bungarotoxin binders on microarray, profiling panel, artefact control for SMM control protein annotation, biochemical, small-molecule microarray, Alexa647 label, 635/667 nm fluorescence (AID 1117); details: alpha-BTX-A647 binding fluorescence, higher = more signal
Chain of Alpha-bungarotoxin (Bungarus multicinctus) (P60615 whole entry, looked up): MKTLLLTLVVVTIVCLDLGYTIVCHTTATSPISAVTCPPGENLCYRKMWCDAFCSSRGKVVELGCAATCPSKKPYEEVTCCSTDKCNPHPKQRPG

Chain of Fibroblast growth factor 10 (Homo sapiens) (O15520 whole entry, looked up): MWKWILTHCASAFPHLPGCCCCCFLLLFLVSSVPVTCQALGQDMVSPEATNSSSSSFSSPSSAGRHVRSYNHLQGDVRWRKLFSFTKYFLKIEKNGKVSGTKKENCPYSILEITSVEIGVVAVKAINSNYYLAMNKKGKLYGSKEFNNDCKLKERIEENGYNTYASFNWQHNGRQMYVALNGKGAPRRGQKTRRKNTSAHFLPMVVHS
Chain of Torsin-1A-interacting protein 1 (Homo sapiens) (Q5JTV8 whole entry, looked up): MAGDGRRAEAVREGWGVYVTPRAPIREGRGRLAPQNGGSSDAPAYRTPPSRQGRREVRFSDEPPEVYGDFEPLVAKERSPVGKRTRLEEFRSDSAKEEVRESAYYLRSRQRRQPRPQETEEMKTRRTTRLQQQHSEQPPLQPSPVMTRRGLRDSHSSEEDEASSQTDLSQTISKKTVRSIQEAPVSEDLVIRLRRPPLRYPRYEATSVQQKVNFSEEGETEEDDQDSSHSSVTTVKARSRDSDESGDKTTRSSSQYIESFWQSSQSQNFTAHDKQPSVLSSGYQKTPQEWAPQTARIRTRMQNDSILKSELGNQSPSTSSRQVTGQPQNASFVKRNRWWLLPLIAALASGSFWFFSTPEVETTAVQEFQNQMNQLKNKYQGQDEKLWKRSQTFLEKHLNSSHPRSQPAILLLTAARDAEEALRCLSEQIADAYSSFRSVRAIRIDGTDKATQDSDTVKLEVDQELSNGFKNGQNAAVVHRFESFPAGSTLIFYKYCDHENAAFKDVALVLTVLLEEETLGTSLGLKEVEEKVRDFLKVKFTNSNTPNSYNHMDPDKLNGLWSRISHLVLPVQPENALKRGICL
Chain of Dickkopf-related protein 1 (Homo sapiens) (O94907 whole entry, looked up): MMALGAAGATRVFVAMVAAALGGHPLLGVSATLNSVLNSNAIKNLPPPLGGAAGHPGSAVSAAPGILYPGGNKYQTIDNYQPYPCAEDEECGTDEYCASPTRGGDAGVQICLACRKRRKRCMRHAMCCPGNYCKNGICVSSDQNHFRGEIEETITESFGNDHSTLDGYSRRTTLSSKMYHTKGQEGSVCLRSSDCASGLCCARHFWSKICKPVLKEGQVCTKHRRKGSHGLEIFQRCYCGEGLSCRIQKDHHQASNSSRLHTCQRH
Chain of Follistatin-related protein 3 (Homo sapiens) (O95633 whole entry, looked up): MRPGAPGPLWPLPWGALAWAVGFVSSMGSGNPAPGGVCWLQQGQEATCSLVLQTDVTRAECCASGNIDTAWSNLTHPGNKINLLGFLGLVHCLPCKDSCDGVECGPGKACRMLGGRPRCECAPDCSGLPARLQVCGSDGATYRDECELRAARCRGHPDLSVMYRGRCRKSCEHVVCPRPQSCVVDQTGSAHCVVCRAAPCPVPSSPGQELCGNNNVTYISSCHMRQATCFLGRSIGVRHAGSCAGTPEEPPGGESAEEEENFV
Chain of Left-right determination factor 2 (Homo sapiens) (O00292 whole entry, looked up): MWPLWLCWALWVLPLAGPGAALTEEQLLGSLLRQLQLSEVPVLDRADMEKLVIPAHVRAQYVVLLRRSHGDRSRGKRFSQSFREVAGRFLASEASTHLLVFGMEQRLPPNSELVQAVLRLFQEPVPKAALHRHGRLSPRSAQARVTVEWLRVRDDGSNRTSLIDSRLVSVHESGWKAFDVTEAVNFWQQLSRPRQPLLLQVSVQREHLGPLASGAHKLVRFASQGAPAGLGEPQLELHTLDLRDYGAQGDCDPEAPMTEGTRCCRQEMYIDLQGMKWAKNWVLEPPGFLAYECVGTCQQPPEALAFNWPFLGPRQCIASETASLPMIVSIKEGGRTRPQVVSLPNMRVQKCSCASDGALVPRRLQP
Chain of Epidermal growth factor receptor (Homo sapiens) (P00533 whole entry, looked up): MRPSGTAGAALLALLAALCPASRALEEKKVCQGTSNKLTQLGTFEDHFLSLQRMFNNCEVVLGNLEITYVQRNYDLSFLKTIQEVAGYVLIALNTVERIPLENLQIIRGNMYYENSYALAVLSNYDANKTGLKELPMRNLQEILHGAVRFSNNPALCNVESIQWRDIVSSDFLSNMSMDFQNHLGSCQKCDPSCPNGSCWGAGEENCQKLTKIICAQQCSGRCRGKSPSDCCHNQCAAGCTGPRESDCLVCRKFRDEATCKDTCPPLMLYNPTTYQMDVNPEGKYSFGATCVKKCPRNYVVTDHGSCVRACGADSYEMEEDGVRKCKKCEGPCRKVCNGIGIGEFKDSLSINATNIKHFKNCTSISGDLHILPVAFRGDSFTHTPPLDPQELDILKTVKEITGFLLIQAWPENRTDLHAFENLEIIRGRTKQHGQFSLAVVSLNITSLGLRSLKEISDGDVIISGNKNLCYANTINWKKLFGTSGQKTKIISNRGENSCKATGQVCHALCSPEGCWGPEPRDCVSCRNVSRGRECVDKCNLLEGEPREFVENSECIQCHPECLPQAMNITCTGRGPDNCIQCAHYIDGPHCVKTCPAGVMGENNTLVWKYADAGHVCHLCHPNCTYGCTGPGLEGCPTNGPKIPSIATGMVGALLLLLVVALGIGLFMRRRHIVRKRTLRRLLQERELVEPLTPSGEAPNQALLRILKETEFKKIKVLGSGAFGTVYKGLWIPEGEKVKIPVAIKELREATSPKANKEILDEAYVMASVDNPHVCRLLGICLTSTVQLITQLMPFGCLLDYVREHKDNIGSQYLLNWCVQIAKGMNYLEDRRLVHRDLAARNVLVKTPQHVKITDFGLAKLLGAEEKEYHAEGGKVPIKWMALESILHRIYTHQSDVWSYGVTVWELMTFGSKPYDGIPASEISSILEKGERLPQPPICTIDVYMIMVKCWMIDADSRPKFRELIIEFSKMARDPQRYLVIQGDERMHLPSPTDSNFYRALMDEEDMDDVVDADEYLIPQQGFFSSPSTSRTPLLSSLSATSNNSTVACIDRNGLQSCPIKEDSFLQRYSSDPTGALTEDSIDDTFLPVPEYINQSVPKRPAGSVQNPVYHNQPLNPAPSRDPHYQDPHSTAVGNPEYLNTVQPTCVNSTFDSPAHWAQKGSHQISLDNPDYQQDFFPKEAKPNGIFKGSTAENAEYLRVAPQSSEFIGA

| Compound | composite z-score [1] | composite z-score [2] | composite z-score [3] | z-score [4] | composite z-score [5] | composite z-score [6] | composite z-score [7] | composite z-score [8] | composite z-score [9] | composite z-score [10] | composite z-score [11] | z-score [12] | composite z-score [13] | composite z-score [14] | composite z-score [15] | composite z-score [16] | composite z-score [17] | composite z-score [18] | composite z-score [19] | composite z-score [20] |
| --- | --- | --- | --- | --- | --- | --- | --- | --- | --- | --- | --- | --- | --- | --- | --- | --- | --- | --- | --- | --- |
| C#CCN([C@@H](Cc1ccc(O)cc1)C(=O)OC)[C@@H](/C=C/C1CC1)[C@H](O)Cc1ccccc1 | -0.189 | -0.236 | -0.26 | 0.25 (inactive) | -0.251 | -0.689 | -0.0832 | 0.122 | 0.103 | 0.644 | -0.184 | -3 | -0.0906 | -0.634 | -1.04 | -0.0425 | -0.223 | -0.407 | 0.0583 | -0.0345 |
| COCCCNC(=O)[C@@]1(Cc2ccccc2N=[N+]=[N-])N=C(c2ccc(OCCCO)cc2)O[C@H]1c1ccccc1 | 1.55 | 0.231 | 1.01 | 0.181 (inactive) | 0.911 | 1.28 | -0.338 | 0.402 | 0.157 | 1.14 | 1.41 | -1.54 | -0.394 | 0.906 | -0.257 | 0.269 | 0.142 | 1.76 | 1.63 | 0.643 |
| C=CCOC(=O)[C@H]1[C@@H]2C(=O)O[C@@H](c3ccccc3)[C@@H](c3ccccc3)N2[C@@H](c2ccc(OCCOC(=O)[C@@H]3C[C@@H]4C(=O)N5CCC[C@H]5C(=O)N4[C@@H]3c3ccc(O)cc3)cc2)[C@]12C(=O)Nc1ccc(I)cc12 | 0.637 | -0.102 | 0.357 | 0.431 (inactive) | 0.53 | 0.195 | 0.482 | 0.594 | 1.39 | 0.372 | -0.0566 | -1.71 | 0.621 | 0.793 | 0.29 | -0.117 | -0.155 | 0.633 | 0.521 | 0.881 |
| COCCCNC(=O)[C@]1(CCS(=O)(=O)c2ccccc2)N=C(c2ccc(OCCCO)cc2)O[C@@H]1c1ccccc1CN=[N+]=[N-] | 1.51 | 1.41 | 1.26 | -0.325 (inactive) | 1.54 | 1.32 | 0.233 | 1.2 | -0.0602 | 0.746 | 0.826 | -1.47 | 0.329 | 2.49 | 1.12 | 0.392 | 0.536 | 1.54 | 2.7 | 2.16 |
| CC[C@H]1C2=C3C(CC[C@H]4C(OCc5ccc(F)cc5C(F)(F)F)OC[C@](C)([C@@H]34)N(C(=O)OC(C)(C)C)C2)C(COC)C1COC (stereo not given in full) | -0.0539 | 0.222 | 0.475 | 0.477 (inactive) | -0.0147 | -0.652 | -0.52 | 0.269 | -0.384 | 0.561 | 0.732 | -0.25 | -0.696 | 0.914 | 0.771 | 0.0768 | -0.214 | 1.33 | -0.0575 | 0.0915 |
| C=CC[C@]1(C(=O)O)COC(c2ccc(OCCCO)cc2)=N1 | 1.58 | -0.133 | 0.568 | -0.565 (inactive) | -0.0346 | 0.156 | 0.0943 | 0.406 | 0.117 | 0.888 | 0.549 | 0.183 | 0.268 | 0.0295 | 0.47 | -0.0203 | -0.138 | -0.419 | -0.0942 | 0.291 |
| CCCC[C@@H](O)C1=C(COc2ccccc2)C[C@H]2C(=O)N(C)C(=O)[C@H]2[C@H]1CO | 0.119 | -0.423 | -0.575 | -1.3 (inactive) | -0.0816 | -0.0425 | -0.333 | -0.0008 | -0.0034 | 0.799 | -1.05 | -0.408 | -0.164 | -0.756 | -0.527 | -0.195 | -0.2 | -0.519 | -1 | -0.149 |
| COCCOC(=O)N1C(=O)[C@@]2(c3cc(C#Cc4ccc(OC)cc4)ccc31)[C@H](C(=O)Nc1nc3ccccc3s1)[C@H]1C(=O)O[C@H](c3ccccc3)[C@H](c3ccccc3)N1[C@@H]2c1ccc(O)cc1 | 1.48 | 0.166 | -0.0767 | -0.591 (inactive) | 1.39 | 1.29 | 0.571 | 1.24 | 0.875 | 0.318 | 1.38 | -0.841 | 0.631 | 0.876 | -0.138 | 0.0559 | 0.314 | -0.376 | 0.37 | 1.34 |
